Reference: ChEMBL document CHEMBL3988442, “University of Dundee, Small-Polar-MMV Screening Library” (2021)
The whole screen tested about 38,000 compounds, of which about 1,200 (3.2%) showed an effect of 50% or more. The median lay at about -58%. What follows is part of a selection rich in strong results, with near analogues and random picks from the rest.

Each compound was assayed on Plasmodium falciparum (assay: Calibr Malaria Delayed Death Assay SOP). Details: concentration 4.99e-06 (unit not given; other assays of the set use mol/L).
Assay type: functional, organism-based
Set-up: scale not given: in the data most compounds retested in dose-response had high values

Structure (SMILES)	Percent Effect [%]
CC(C(=O)Nc1ccccc1Sc1ccccc1)S(C)(=O)=O (stereo not given)	-117.7
CN1CCCC2(CCN(S(=O)(=O)c3ccc(-c4cnco4)s3)C2)C1=O (stereo not given)	-20.09
CCS(=O)(=O)N1CCC2(CC1)CN(CC1CCOC1)c1ccccc12.O=C(O)C(F)(F)F (stereo not given)	19.88
Cc1cc(S(=O)(=O)N2CCCc3ccccc32)sc1C(=O)O	-124.8
Cc1cc(NCCN)nc(-c2ccccc2O)n1	78.32
COCCN(Cc1ccccc1)C(=O)c1csc(-c2nnc[nH]2)n1	-56.87
Cc1ccc2[nH]c(CN(C)Cc3n[nH]c4c3CCC4)nc2c1	82.04
COc1ccc(-n2ccc(C(=O)NCCN3CCCC(C)C3)n2)cc1 (stereo not given)	4.937
CCOCc1nc2c(c(N(C)Cc3snnc3C)n1)CCNCC2	-53.15
O=C(c1cccc2cn[nH]c12)N1CCCC1c1noc(C2CC2)n1 (stereo not given)	-53.04
CN(C)CCn1ccnc1C1CCCN(c2cc(N)ncn2)C1 (stereo not given)	-56.5
Cc1ccc(N2CC[C@H]3C[C@H](C(=O)NCc4ccco4)O[C@H]3C2)nn1.O=C(O)C(F)(F)F	-18.7
c1ccc2c(c1)COC1(CCCC1)N2	-67.59
N#Cc1cnc(NCCCN2C(=O)COc3ccccc32)c(Cl)c1	-83.56
CCC1CN(CC(=O)N2CCCC2)CCN1CCOC (stereo not given)	-62.36
Cc1ccc(C)c(Oc2cc(-n3nc(C)c(C#N)c3N)nc(C)n2)c1	-175
CCCn1ncc(CN(Cc2cccnc2)Cc2ccsc2)c1C	-140.4
Cc1cccc(C2CCCCCN2Cc2cn(C)nc2C)c1 (stereo not given)	32.86
O=C(O)C(F)(F)F.O=C1N(CC2CC2)CCC12CCN(c1ncccn1)CC2	4.695
Cc1ccc(S(=O)(=O)N2CCC(S(C)(=O)=O)CC2)cc1C	-5.803
Cc1ccc(S(=O)(=O)N2CCCCC(N3CCN(C)CC3)C2)cc1F (stereo not given)	37.26
CN(Cc1ccco1)C[C@H]1OC[C@@H]2CCN(Cc3ccccn3)C[C@@H]21.O=C(O)C(F)(F)F.O=C(O)C(F)(F)F.O=C(O)C(F)(F)F	70.31
c1cnc(N2CCCC(c3cncc(-n4ccnc4)n3)C2)nc1 (stereo not given)	-26.3
Cc1cc2n(n1)CC(CNC1CCN(C(=O)C3CC3)CC1)CN2 (stereo not given)	-153

Structure (SMILES)	Percent Effect [%]
COc1ncccc1CNCc1c(C(C)C)nn(C)c1OC	-36.33
CCCn1ncc(CN(CCN(C)C)Cc2ccsc2)c1C	54.25
Cc1nc(-c2ccco2)ccc1C(=O)NCCC(=O)N1CCCCC1	-60.18
COc1ccccc1CNC(=O)COc1ccc2c(c1)OCC2O (stereo not given)	-166.7
O=C(O)C(F)(F)F.c1cnc(N2CCC3(CC2)CN(CC2CC2)c2ccccc23)nc1	85.9
Cc1nc2ccccc2n1Cc1cc(C(=O)N(C)C2CCOC2)n[nH]1 (stereo not given)	-89.66
Cc1ncc(CNCC(C)O)c2cc(C(=O)c3ccc(Br)cc3)oc12.Cl (stereo not given)	8.12
Cc1nc(CCNC(=O)C2CC(=O)N(C(C)C)C2)cs1 (stereo not given)	-69.29
O=C(O)C(F)(F)F.O=C1C[C@H]2[C@@H](CCN2C(=O)c2ccoc2)N1CCN1CCOCC1	-16.54
COc1cccc(-c2cc(C(=O)NCCCn3cnnc3)[nH]n2)c1	-185.9
Cc1nc2ccnn2c(C)c1CCC(=O)N1CCN(CCO)CC1	-40.17
Cc1nc(CN(C)C2CCN(Cc3nc4c(F)cccc4[nH]3)C2)no1 (stereo not given)	-2.567
COc1c(CNCc2cccc(Cn3cccn3)c2)c(C)nn1C	6.408
CN1CCN(S(=O)(=O)c2ccc(Cl)c(Cl)c2)c2cnccc21	89.32
Cc1ncc(CNC(=O)Cc2cccs2)c(C2CCCN2C)n1 (stereo not given)	-27.86
CN(Cc1ncc[nH]1)c1nc(-c2ccccn2)nc2c1CCNCC2	54.09
Cc1ccc(CSc2ncc(Br)c(C(=O)O)n2)cc1	-107.1
Fc1cccc(C2(CNC3CCOC4(CCOCC4)C3)CCOCC2)c1 (stereo not given)	39.6
O=C(O)C(F)(F)F.c1ccc2c(c1)N(CC1CCOC1)CC21CCN(c2cnccn2)CC1 (stereo not given)	68.42
CC(=O)N(C)c1nc(Cn2nnnc2C(C)C)cs1	-150.3
O=C(O)C(F)(F)F.O=C(O)C(F)(F)F.c1cc(CN2CCC3(CC2)COC(COCC2CC2)C3)ccn1 (stereo not given)	-17.94
CN1CCN(CCNC(=O)C(OC2CCCC2)c2ccccc2)CC1 (stereo not given)	38.55
COc1cc(C)sc1C(=O)NCCC(=O)N(C)Cc1ccccc1	58.21
Cc1cc(CNC(=O)N2CCN(c3ccc(Cl)cn3)CC2)c(C)o1	-63.56

Structure (SMILES)	Percent Effect [%]
Cc1cccnc1CNC[C@H]1Cn2cc(-c3ccccc3)nc2CO1	30.07
CC1(C(=O)NCCN2CCCCC2)CCCN1C(=O)c1ccccc1 (stereo not given)	-16.7
COc1ccc(CN(Cc2cncn2C)CC2CCCO2)cc1.O=C(O)CC(O)(CC(=O)O)C(=O)O (stereo not given)	-5.826
OC1CCN(c2ccnc(NCCc3ccccc3Cl)n2)CC1	-52.91
Cc1ncc(CNC(C)(C)CO)c2cc(C(=O)c3ccc(Br)cc3)oc12	36.54
O=C(NC1CC1)[C@H]1C[C@@H]2CCN(Cc3ccc4c(c3)OCO4)C[C@@H]2O1.O=C(O)C(F)(F)F	-22.11
CC(C)c1nn(C)c(N(C)C)c1CNCC(O)c1cccc(F)c1 (stereo not given)	28.02
NC(=O)Cc1ccc(OCc2noc(C(=O)N3CCCC3)n2)cc1	-126.1
COc1ccc(-c2cc(CN)ccc2F)c(OC)c1OC	12.18
c1ccc2sc(N3CCN(c4ncnc5c4CCC5)CC3)nc2c1	-56.68
COCCN1CCN(CCCS(=O)(=O)c2ccccc2)CC1C (stereo not given)	-125.8
Cn1nc(CN2CCCCC2)c2c1CN(C(=O)c1ccccc1)C2	-57.34
Cc1c(C(=O)N2CCOCC2)n(C)c2ccc(Cl)cc12.Cl	-79.72
COc1ccc(CCN)cc1-c1ccc(C(N)=O)cc1	6.686
O=C(c1ccccn1)N1CCc2ncnc(-c3ccncc3)c2CC1	-17.27
CC(Cn1cccn1)NCc1csc(Cc2ccccc2)n1 (stereo not given)	5.726
CN(Cc1ccncc1)C1COC2(CCN(Cc3nccn3C)CC2)C1.O=C(O)C(F)(F)F.O=C(O)C(F)(F)F.O=C(O)C(F)(F)F (stereo not given)	-27.83
CC(NCc1cnc(C2CCC2)s1)c1ccccc1-n1cccn1 (stereo not given)	-47.47
Cc1ccc(S(=O)(=O)N2CCC(N3CCCCC3)CC2)cc1C	64.64
CCOC(=O)Cn1ccc(NC(=O)Cc2ccccc2F)n1	-129.4
NC(=O)N1CCC2(CCN(Cc3ccccn3)C2=O)C1.O=C(O)C(F)(F)F (stereo not given)	-110.7
O=C1CCCN1Cc1ncn2c1CN(C(=O)Cc1ccccc1)CCC2	-76.95
O=C(Cc1ccsc1)N1Cc2nc(CN3CCCCC3)oc2C1.O=C(O)C(F)(F)F	-52.68
c1ccc2sc(N3CCCN(c4ncnc5c4CCNC5)CC3)nc2c1	85.14

Structure (SMILES)	Percent Effect [%]
CCC1CN(CC(=O)NCCN2CCCC2)c2ccccc2S1 (stereo not given)	62.37
COCC(=O)N1CCO[C@]2(CCC[C@H]2COC)C1	-73.03
c1ccc(CN(Cc2ncc[nH]2)Cc2nccs2)cc1	15.24
COc1ccc(-c2c(C)nn3c(=N)c(C#N)n[nH]c23)cc1	-120.8
CC(C)Oc1ccc(C(=O)N2CCCC2c2cnn(C)c2)cn1 (stereo not given)	-40.89
CN(C)CCCn1ccnc1C1CCCN(c2ncc(Cl)cc2F)C1 (stereo not given)	83.94
CC(C)(CNC(=O)C1(c2cccc(Br)c2)CCOCC1)C(=O)O	-116.6
COCCN(Cc1ccccc1)C(=O)c1cnn(C)c1C	-75.6
CCC1CN(CC(=O)NCCN(CC)CC)c2ccccc2S1 (stereo not given)	75.77
COc1cccc(CN2CCCCCC2c2sccc2C)c1O (stereo not given)	-12.07
Cc1cnn(C2CN(CC(=O)NCc3ccccn3)C2)c1	-188.5
CC1CCCCN1C(=O)COCc1nc(-c2ccncc2)no1 (stereo not given)	-64.65
COc1ccc(-n2cc(CNC(=O)c3cscn3)nn2)cc1	-125.4
COc1ccc(-c2ccccc2CCN)c(OC)c1	80.76
NCC1Cc2cc(-c3nccc(N4CCC(O)CC4)n3)cc(F)c2O1 (stereo not given)	83
CCCN1CCN(c2ccc(-c3nc(C)no3)cn2)CC1	-136.9
CC(C)N1CCC(CNC(=O)COc2ccc(F)cc2F)C1 (stereo not given)	52.83
O=C(c1ccccc1Cl)N1CC[C@H](O)[C@@H](N2CCOCC2)CC1	-83.45
Cn1ccnc1CN1CCCN(C(=O)c2ccc3c(c2)OCO3)CC1	-109.5
O=S(=O)(c1ccc(-c2cnco2)cc1)N1CCCC(O)(CO)CC1 (stereo not given)	-42.75
CC(C)N1CCC(CNC(=O)CCc2cc(F)ccc2F)C1 (stereo not given)	6.837
CN(CCCOc1ccccc1)C(=O)c1csc(-c2nnc[nH]2)n1	76.91
Cc1cc2n(n1)CC(CNC1CCN(Cc3ccccc3C)CC1)CN2 (stereo not given)	70.36
